The term inhibition denotes the drop in the measured response relative to a control, in per cent.

Hit rate of the full screen: of about 96,000 compounds, about 20,000 (21%) were called active. Not all results are given here. Values without a mark were called inactive.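 How the source made its calls: active means CYP2C19 inhibition above a set limit at 5 µM in the primary screen (cut at about 50% in these data); inactive means the rest.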

In this test the target is Cytochrome P450 2C19 (Homo sapiens) (UniProt P33261). Nature of the test: blockers of cytochrome P450 2C19 activity – biochemical, luminescence, ADME assay, primary screen (AID 778).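 Further: plate controls were negative control wells for no effect and 2.5 mM tranylcypromine positive control for full effect.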 As to conditions: CYP2C19 Supersomes, luciferin-H EGE luminescence, 30 min; at 5 µM; hits give high values.
Chain of Cytochrome P450 2C19 (Homo sapiens) (P33261 whole entry, looked up): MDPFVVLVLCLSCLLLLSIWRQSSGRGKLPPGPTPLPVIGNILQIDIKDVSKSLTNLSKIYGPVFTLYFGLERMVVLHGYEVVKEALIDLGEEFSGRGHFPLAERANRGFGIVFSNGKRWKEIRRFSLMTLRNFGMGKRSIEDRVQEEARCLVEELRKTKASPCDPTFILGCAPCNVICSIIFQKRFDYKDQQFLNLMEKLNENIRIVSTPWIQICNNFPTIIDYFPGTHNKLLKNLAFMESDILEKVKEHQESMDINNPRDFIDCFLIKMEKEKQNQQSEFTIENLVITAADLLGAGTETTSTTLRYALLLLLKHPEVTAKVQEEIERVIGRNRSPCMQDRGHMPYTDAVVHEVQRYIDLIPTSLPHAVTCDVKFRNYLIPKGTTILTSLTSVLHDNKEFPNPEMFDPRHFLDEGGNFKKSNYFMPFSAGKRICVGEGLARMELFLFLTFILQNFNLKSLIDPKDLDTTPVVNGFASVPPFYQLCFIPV
In the case of `CCC(CC)c1nnc(NS(=O)(=O)Cc2ccccc2)s1`, the inhibition was -10.5%.
Then `N#CCSc1nc2ccc(N3CCOCC3)cc2c(=O)n1CCc1ccccc1`, with 12.7%; and `O=C(CCN1c2ccccc2Sc2ccccc21)Nc1ccccc1`, with 80.2% (active).
In the case of `Clc1ccc(CSc2nnc(/C=C/c3ccccc3)o2)c(Cl)c1`, the inhibition was 1.6%.
Then `COc1ccc(CCN2CNc3c(c(=O)n(C)c(=O)n3C)C2)cc1OC`, with -22.1%; and `CC(C)CCNC(=O)CN(C(=O)Cn1nnc(-c2ccc(F)cc2)n1)C1CCCC1`, with 17.8%.
Then `Cc1cc(NC(=O)Nc2ccccc2)n(-c2ccccc2)n1`, with 29.8%.
On to `O=C(Nc1c(Cl)cccc1Cl)C1CCC1`, for which the inhibition was -0.2%.
Take `CC1CC(C)CN(CC(=O)Nc2ccc(S(N)(=O)=O)cc2)C1` (configuration not stated): the inhibition was 4.7%.
The figure for `Oc1ccc(-c2onc3ccc(Cl)cc23)cc1` is 19%; for `COC(=O)c1cc(NC(=O)CC2C(=O)NCCN2C(=O)c2ccc(F)cc2)cc(C(=O)OC)c1` (configuration not stated) it is 8.6%.
As to `Cn1c(COc2ccc(Cl)cc2)nc2ccccc2c1=O`, the inhibition was 62.8% (active).
Then `Cc1ccc(-n2ncc3c(Nc4cccc(C(=O)O)c4)ncnc32)cc1`, with -20%; and `CN(C)/C=C1\C=C(c2ccccc2)OC1=O`, with -5.7%; and `Cc1nnsc1S(=O)(=O)Cc1ccccc1Cl`, with 56.2% (active).
Then `CCOc1nc(NCCN2CCOCC2)nc(Nc2ccc(C)cc2)n1`, with 11.1%; and `O=C(O)C1CC=CCC1C(=O)Nc1ccccc1C(=O)N1CCN(c2ccccc2)CC1` (configuration not stated), with -10.7%.
Regarding `CCOC(=O)c1sc(=S)n(-c2cccc(OC)c2)c1N`, the inhibition is 31.5%.
In the case of `Oc1c(C(c2cccs2)N2CCN(c3ccc(F)cc3)CC2)sc2ncnn12` (configuration not stated), the inhibition is 87.6% (active).
Then `Cc1cc(=O)oc(C)c1C(=O)NCc1ccc(F)cc1`, with 33.5%.
With `CCN(CC)C(=O)CSC1c2ccccc2C(=O)N1c1ccccc1` (configuration not stated), the inhibition is 49.3%.
In the case of `Cc1ccc(OCC(=O)Nn2cnc3ccccc32)cc1`, the inhibition was 17.2%.
The figure for `Cc1ccc(C(=O)N2CCN(C(=O)N3CCOCC3)CC2)cc1` is 7.4%; for `COc1ccccc1NC(=O)CSc1nc2sc(C)c(C)c2c(=O)n1Cc1ccco1` it is 92.9% (active); for `O=C(O)C1CCCCC1C(=O)Nc1ccc(Cl)cc1` (configuration not stated) it is 29.9%.
Consider `CCCc1nnc(NC(=O)c2cc(OC)cc(OC)c2)s1`, for which the inhibition was 32.5%.
Then `Cc1cccc(C)c1NC1=NC(=S)N(c2ccc(N(C)C)cc2)C1(C)C`, with -1%; and `C=CCOC(=O)C1=C(C)OC(N)=C(C#N)C1c1ccc(F)cc1` (configuration not stated), with 75.2% (active); and `O=C1N=C2SCCN2/C1=C\c1c(Cl)cccc1Cl`, with 11.1%.
The figure for `CCC(C)N1C(=O)S/C(=C/c2ccc(Sc3nc4ccccc4[nH]3)o2)C1=O` (configuration not stated) is 43.3%.
In the case of `O=C(Nc1cc(=O)[nH]c2ncnn12)c1ccccc1Cl`, the inhibition was 2.2%.
In the case of `Cc1cccc(C(=O)Nc2ccccc2-c2nnn(CC(=O)Nc3ccc4c(c3)OCCO4)n2)c1`, the inhibition is -12.5%.
Consider `CCc1ccc2c(c1)cc(CN(C(=S)Nc1ccccc1Cl)C1CC1)c1nnnn12`, for which the inhibition is -11.2%.
As for `O=S(=O)(Nc1ccccn1)c1ccc(Oc2ccccc2)cc1`, the inhibition is 90.2% (active).
Take `Fc1ccc(Br)cc1/C=N/n1cnnc1`: the inhibition was 13.9%.
Turning to `C=CCn1c(-c2ccc3[nH]c(C)c(C)c3c2)n[nH]c1=S`, the inhibition was 29.1%.
Then `Cc1ccccc1CS(=O)(=O)CC1(O)CCN(C(=O)c2cccc(C(F)(F)F)c2)CC1`, with 19.1%.
Regarding `CSc1ccc(C#N)cc1NC(=O)c1cccc(Cl)c1`, the inhibition is 17.9%.
Then `O=[N+]([O-])c1ccccc1NCc1ccc(Cl)cc1`, with 21%; and `O=C1Cc2ccccc2Sc2ccc(Cl)cc21`, with 58.3% (active); and `Cc1cc(S(=O)(=O)NC2CCCCC2)ccc1OCC(=O)NCc1cccnc1`, with 20.8%.
As for `CCCCNC(=O)CCn1c(=S)[nH]c2cc3c(cc2c1=O)OCO3`, the inhibition was 41.9%.
Then `Cc1ccc(-c2c3c(=O)n(C)c(=O)n(C)c3cn2-c2ccccc2O)cc1`, with 19%.
Then `Cc1c(CCO)c(=O)n(-c2ccccc2)n1S(=O)(=O)c1ccc(F)cc1`, with 78.5% (active); and `Cc1ccsc1C(=O)OCC(=O)c1cc(C)n(CC2CCCO2)c1C` (configuration not stated), with 54.4% (active); and `CCOc1ccccc1NC(=O)c1cc(S(=O)(=O)N2CCC3(CC2)OCCO3)ccc1F`, with 9.8%.
For `CN(C)Cc1c(O)ccc2occ(C(O)c3ccccc3)c12` (configuration not stated), the inhibition is 70.5% (active).
As for `CC(C)(C)NC(=O)c1cc(NC(=O)c2ccco2)cc(NC(=O)c2ccco2)c1`, the inhibition is 20.8%.
Then `CCOC(=O)C1CCN(C(=O)c2oc3ccc(S(=O)(=O)N4CCCCCC4)cc3c2C)CC1`, with 40.4%; and `CCOC(=O)C(CCOc1cccc(CC)c1)C(=O)OCC`, with 42%.
With `COc1ccc2c(CC(=O)Nc3nnc(C4CC4)s3)coc2c1`, the inhibition was 12.6%.
Then `Cc1ccc(NC(=O)CN2CCC3(O)CCCCC3C2c2ccc3c(c2)OCO3)c(C)c1` (configuration not stated), with 63.9% (active).
On to `Cc1cc(C)n2nc(C(=O)Oc3ccc4c(c3)OCO4)nc2n1`, for which the inhibition is -10.7%.
Then `Nc1nonc1C(=O)NCCc1ccccc1`, with 31.5%; and `O=S(=O)(NCc1ccccn1)c1ccc(Br)s1`, with 61.6% (active).
Turning to `Cc1nc(-c2ccccc2)sc1C(=O)/C=C/c1ccccc1`, the inhibition is 16.8%.
Then `CNC(=O)c1c(NC(NC(=O)c2ccco2)C(=O)c2ccc(Cl)cc2)sc2c1CCCC2` (configuration not stated), with 21.4%; and `CSc1ccc(Cl)c(C(=O)OCC(=O)N2CC(C)OC(C)C2)c1` (configuration not stated), with 12.4%; and `N#CC1=C(N)N(c2ccc(F)cc2)C(=O)C1`, with -22.3%.
Then `Cc1ccc(C(C(=O)NC2CCCCC2)N(C(=O)c2csnn2)C2CC2)o1` (configuration not stated), with 50% (active); and `CCOC(=O)c1c(C)[nH]c(C)c1C(=O)CSc1nc(N)cc(N)n1`, with 17.6%.
`CC(=O)Nc1ccn(Cc2c(F)cccc2Cl)n1`: the inhibition was 48.9%.
The figure for `Cc1ccc(C(c2sc3nc(C)nn3c2O)N2CCN(c3ccccc3)CC2)cc1` (configuration not stated) is 33.7%; for `Cc1cc(C)nc(NC(=O)Nc2ccccc2C(F)(F)F)n1` it is 21%; for `Cc1ccc(S(=O)(=O)N(C)CC(=O)N2CCc3ccccc32)cc1` it is 9.1%.
As for `C=C(C)C(=O)Nc1cccc(C(C)=O)c1`, the inhibition was -1.5%.
Turning to `O=C(Nc1cc2ccccc2oc1=O)C1CCCCC1`, the inhibition is 0.3%.
For the molecule `CCOC(=O)C(=O)Nc1nc(-c2ccccc2)c(CC)s1`, the inhibition was 3.5%.
With `CC1(C)CC(CC(=O)O)C(=O)O1` (configuration not stated), the inhibition was -11.1%.
Consider `COc1cccc(N2C(=O)CC(N3CCN(S(=O)(=O)c4ccccc4)CC3)C2=O)c1` (configuration not stated), for which the inhibition is 1.5%.
Then `CCCc1ccc(OCC(=O)NNC(=S)NC(=O)c2ccco2)cc1`, with 8.7%; and `Cc1cc(=O)oc2ccc(OCC(=O)O)cc12`, with 3.3%.
Then `CC1CCC(N2CC(=O)N(Cc3ccc4c(c3)OCO4)C(c3ccc(F)cc3)C2=O)CC1` (configuration not stated), with 20.3%; and `Cc1cc(N2CCN(S(=O)(=O)c3ccc(C)c(C)c3)CC2)c2ccccc2n1`, with 95.8% (active).
Then `CCOc1cc(N2CCOCC2)c(OCC)cc1NC(=O)COc1cccc2cccnc12`, with 3.8%.
With `Cc1ccc(Cc2nc(-c3cccc(C)c3)no2)cc1`, the inhibition is 2.2%.
The figure for `Cn1nc(-c2ccc(Cl)cc2)c2cc(C(=O)NCc3ccco3)sc21` is 24.9%; for `Cc1nn(-c2ccccn2)c2c1C(c1ccncc1)C1=C(CC(C)(C)CC1=O)N2` (configuration not stated) it is 98.7% (active).
Then `CCCOc1ccccc1-c1nc(SCCC(=O)O)n[nH]1`, with -4.6%.
Then `COc1ccc(C(=O)Nc2ccc(CN3CCOCC3)cc2)cc1`, with 16.2%; and `CCN1CCN(CCCCOc2ccccc2F)CC1`, with 2.6%; and `COc1cc(C2C(C#N)=C(C)NC3=C2C(=O)CC(C)(C)C3)ccc1O` (configuration not stated), with 20.5%.
On to `COc1cc(N=Cc2c(O)[nH]c3ccccc23)cc(OC)c1OC`, for which the inhibition was 63.9% (active).
For `Cc1ccccc1-n1c(C)cc(/C=N/NC(=O)c2ccc(CN3CCOCC3)cc2)c1C`, the inhibition was 24.3%.
Then `CCOCCCNC(=O)Cc1cc(=O)[nH]c(=O)[nH]1`, with -18.9%; and `O=C1/C(=C\Nc2ccccc2)CCN1c1ncccn1`, with 7.1%; and `COc1ccc(C2C(C#N)=C(/N=C/N3CCOCC3)OC3=C2C(=O)CC(C)(C)C3)cc1OC` (configuration not stated), with 21%.
Then `O=C(Nc1ccccc1N1CCN(c2ccccc2)CC1)c1cccc(F)c1`, with 79.2% (active); and `COc1ccc(OC)c2c(N)c(C#N)c(C(F)(F)C(F)(F)F)nc12`, with -11.1%; and `CCOC(=O)c1cccc(NC(=O)CCn2nnc3ccccc32)c1`, with 23.3%.
With `O=C(Nc1nn(Cc2ccccc2F)cc1Br)c1cccs1`, the inhibition is 57.4% (active).
In the case of `CNC(=O)c1csc(-c2ccccc2)n1`, the inhibition is 23.7%.
Then `CCOC(=O)CSc1nc2c(c(=O)n(Cc3ccccc3Cl)c(=O)n2C)n1C`, with -6%; and `COc1ccc(Nc2nc(-c3ccccc3)cs2)cc1`, with 35.2%; and `COC(=O)Nc1ccc(S(=O)(=O)N(C)CC(F)(F)C(F)F)cc1`, with 58.8% (active).
The figure for `COCC(=O)Nc1nnc(COc2ccccc2)s1` is -3%; for `COC(=O)CNC(=O)c1ccccc1F` it is -5.1%.

The values are drawn from PubChem BioAssay AID778 (Sanford-Burnham Center for Chemical Genomics, 2007).
